# Assay results from PubChem BioAssay (NCI).
# The panel holds about 83,000 compounds, 20% with a hit somewhere; the sample as a whole holds those more often.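 Compound tested at a single concentration for 48 hours in 96-well plates; a percent growth value below 10 was scored as active.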 Unmarked numbers belong to inactive results. Activity calls are given as the source filed them.
# Legend:
# Experiment in all cases: NCI-60 one-dose screen, 48 h (100 = growth as untreated, 0 = no growth, -100 = all killed)
# Conditions in all cases: 10 µM unless noted
# SK-MEL-2 melanoma = test system: SK-MEL-2 melanoma
# EKVX NSCLC = test system: EKVX NSCLC
# SN12C renal = test system: SN12C renal
# UO-31 renal = test system: UO-31 renal
# TK-10 renal = test system: TK-10 renal
# ACHN renal = test system: ACHN renal
# CAKI-1 renal = test system: CAKI-1 renal
# A498 renal = test system: A498 renal
# CCRF-CEM leukemia = test system: CCRF-CEM leukemia
# MOLT-4 leukemia = test system: MOLT-4 leukemia
# SR leukemia = test system: SR leukemia
# RPMI-8226 leukemia = test system: RPMI-8226 leukemia
# OVCAR-8 ovarian = test system: OVCAR-8 ovarian
# OVCAR-5 ovarian = test system: OVCAR-5 ovarian
# OVCAR-4 ovarian = test system: OVCAR-4 ovarian
# SK-OV-3 ovarian = test system: SK-OV-3 ovarian
# IGROV1 ovarian = test system: IGROV1 ovarian
# OVCAR-3 ovarian = test system: OVCAR-3 ovarian
# HS 578T breast = test system: HS 578T breast
# NCI/ADR-RES ovarian = test system: NCI/ADR-RES ovarian
SMILES,growth (SK-MEL-2 melanoma),growth (EKVX NSCLC),growth (SN12C renal),growth (UO-31 renal),growth (TK-10 renal),growth (ACHN renal),growth (CAKI-1 renal),growth (A498 renal),growth (CCRF-CEM leukemia),growth (MOLT-4 leukemia),growth (SR leukemia),growth (RPMI-8226 leukemia),growth (OVCAR-8 ovarian),growth (OVCAR-5 ovarian),growth (OVCAR-4 ovarian),growth (SK-OV-3 ovarian),growth (IGROV1 ovarian),growth (OVCAR-3 ovarian),growth (HS 578T breast),growth (NCI/ADR-RES ovarian)
CC1(C)NCCC[C@]2(C)[C@H]3CC[C@@H]4[C@H]5[C@H](C(=O)/C=C/c6ccccn6)CC[C@]5(CO)CC[C@@]4(C)[C@]3(C)CC[C@@H]12,108%,101%,62.4%,66.8%,176%,73.4%,32.7%,84%,12.3%,3.77% (active),-19.6% (active),-13.1% (active),47.6%,97.9%,35.9%,82.2%,63.4%,40.9%,70.8%,76.8%
Cn1nc(-c2ccccc2)c2c(-c3ccccc3)onc2c1=O,40.1%,54.2%,45.4%,39.6%,53%,58.4%,36.5%,24.6%,20.9%,42.8%,26.4%,24.9%,51.9%,66.5%,72.1%,13.3%,51.3%,12.2%,15.8%,45.8%
Fc1ccc(NCc2nnc(-c3ccc(Cl)cc3)o2)cc1,85.5%,77%,79.4%,54.3%,126%,78.7%,69.8%,77.2%,74.6%,49.6%,71.1%,54.1%,79.9%,86.9%,69.2%,81.5%,51.6%,79.6%,84.6%,90.6%
COc1cccc(-c2nn(-c3ccccc3)cc2-c2ccnc(NCCNS(=O)(=O)c3ccc(Cl)cc3)c2)c1,13.4%,32.1%,33.9%,15.8%,41.5%,26.6%,32.2%,45.9%,15.3%,1.18% (active),-5.49% (active),9% (active),31.1%,56.2%,35.9%,44.9%,39.3%,40.6%,54.3%,27.9%
CC(=O)c1c(C)[nH]c(-c2nc3ccc(N4CCN(C)CC4)cc3[nH]2)c1-c1ccc(N(C)C)cc1,64.3%,34.5%,48.2%,7.2% (active),-6.31% (active),19.8%,10.3%,6.38% (active),36.3%,45.5%,33%,0.258% (active),43.7%,41.6%,37.2%,12.6%,15.6%,34.6%,21.1%,34.2%
N#Cc1cnc2cc(OC[C@@H](O)CO)c(NC(=O)C3CCCC3)cc2c1Nc1ccc(OCc2cccc(F)c2)c(Cl)c1,-56.9% (active),-36.8% (active),13.8%,35.3%,29.5%,40.2%,59.4%,55.5%,-26.8% (active),6.26% (active),13.4%,-13.5% (active),-13.6% (active),86.1%,-74.8% (active),27%,4.22% (active),-82% (active),-32.2% (active),63.3%
COc1ccc(-c2nc(Nc3ccc(-c4nc5ccccc5[nH]4)cc3)nc(N3CCOCC3)n2)cc1,-19.2% (active),7.91% (active),40.8%,-43.5% (active),43.9%,9% (active),-56.6% (active),-32.1% (active),-1.84% (active),1.78% (active),6.01% (active),-13.8% (active),39.2%,66.3%,59.8%,19.6%,33.7%,5.15% (active),-11.9% (active),34.2%
C[C@]12CC[C@@H]3c4ccc(O)cc4CC[C@H]3[C@@H]1C[C@H](O)[C@@H]2O,104%,67.4%,94.9%,78.2%,100%,93.7%,90.5%,92.6%,103%,109%,99.2%,98.6%,103%,85.5%,99.8%,120%,98%,90.3%,86.6%,102%
COc1cc2c(cc1-c1c(C)noc1C)ncc1nc(C3CC3)n([C@H](C)COC(F)F)c12,74.1%,56.9%,71.4%,21.6%,26.5%,40.6%,34.1%,0.499% (active),52%,42.2%,25.5%,17.8%,46.3%,84.2%,58.7%,1.36% (active),58.6%,42%,8.14% (active),40.1%
CC1=NN(c2ccc(S(=O)(=O)O)cc2Cl)C(=O)C1,112%,101%,100%,89.2%,101%,105%,85.1%,102%,99.1%,123%,113%,104%,99.9%,94.3%,102%,105%,105%,158%,131%,98.9%
Cc1ccc(Cc2cnc(NC(=O)/C=C/c3cccc(C)c3)s2)cc1,51.6%,29.4%,31.4%,33.7%,28.3%,12.1%,12.5%,-5.43% (active),9.04% (active),16.7%,13.2%,3.37% (active),21%,20.9%,12.9%,15.7%,18.3%,-41.4% (active),6.83% (active),-36.5% (active)
CC(C)c1cc(C(=O)O)c(O)c(C(C)C)c1.CC(C)c1cc(C(=O)O)c(O)c(C(C)C)c1.[Mn],118%,102%,101%,85.5%,106%,103%,100%,126%,95.1%,99.2%,93.5%,98%,101%,116%,96.3%,110%,114%,96.9%,107%,118%
COc1ccc(-n2c(/C=C/c3ccc(O)c(OC)c3)cc(/C=C/c3ccc(O)c(OC)c3)nc2=O)cc1,84.9%,56.7%,66.6%,47.8%,104%,69.5%,87.4%,113%,15.2%,17.2%,14.2%,21.4%,66%,112%,62.5%,62.3%,63.5%,41.4%,62.5%,84.3%
CN1CCN(c2ccc3nc(-c4[nH]ncc4Nc4ncnc5[nH]ccc45)[nH]c3c2)CC1,-27.8% (active),2.05% (active),2.59% (active),-9.13% (active),-9.08% (active),0.294% (active),1.7% (active),-45.7% (active),4.45% (active),-13.6% (active),-6.78% (active),101%,7.18% (active),6.49% (active),-10.9% (active),12.6%,0.386% (active),-0.64% (active),15.8%,80.4%
